Data as given in PubChem BioAssay (NCI).
Where “and” joins values, the source holds several entries; their conditions need not be identical. Identical values can stand only once. Compounds without any hit were thinned out: in the full panel of roughly 83,000, 20% have a hit.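 Compound tested at a single concentration for 48 hours in 96-well plates; a percent growth value below 10 was scored as active.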 Unmarked numbers belong to inactive results. Calls of active or inactive are those of the source.

The molecules below were run on MDA-MB-468 breast (assay: NCI-60 one-dose screen, 48 h (100 = growth as untreated, 0 = no growth, -100 = all killed)). Details: 10 µM unless noted.
Work on `Cn1cc(C(=O)c2nc(-c3c[nH]c4ccc(Br)cc34)no2)c2cc(F)ccc21` yielded a growth of 108%. Work on `COc1cc(CN2CCC(N3CCCC3=O)c3ccccc32)cc(OC)c1OC` (configuration not stated) yielded a growth of 36.3%. `Cc1nc2ccc(Nc3nc(N4CCOCC4)nc(N4CCN(C)CC4)n3)cc2n1Cc1ccccc1` was tested, and the growth was 66.8%. Work on `CCOC(=O)C1(N)CCCCC1` yielded a growth of 105%. For `Cc1ccc2c(ccc3c[n+]4c5ccccc5ccc4n32)c1`, the growth was -56.3% (active). `O=C1NC(=O)/C(=C/c2ccc3nccc(-c4ccncc4)c3c2)S1` was tested, and the growth was -49.2% (active). With `O=C(O)c1ccc2c(c1)nc(Nc1cccc(Cl)c1)c1ccncc12` the growth was -36.1% (active). `CCO/C=N/C1=C(C#N)C(c2ccc(F)cc2)c2sc3c(F)cccc3c2O1` (configuration not stated) showed a growth of 27.2%. With `CCOC(=O)Nc1ccc2c(c1)/C(=N\NC(=S)NC)c1ccccc1-2` the growth was 86.8%. Work on `Cc1ccc(NC(=O)Cn2c(Br)nc3c2c(=O)n(C)c(=O)n3C)cc1` yielded a growth of 10.4%. Work on `N#Cc1ccc2nc[nH]c2c1` yielded a growth of 87.6%. `CC(CN)[C@@H]1CC[C@]2(CO)CC[C@]3(C)[C@H](CC[C@@H]4[C@@]5(C)CCC(NCCO)C(C)(C)[C@@H]5CC[C@]43C)[C@@H]12` (some centres not stated) was tested, and the growth was 11.8%. In the case of `COC1(CC[C@@H](C)COC2OC(CO)C(O)C(O)C2O)O[C@H]2C[C@H]3[C@@H]4CC=C5C[C@@H](OC6OC(CO)C(OC7OC(C)C(O)C(O)C7O)C(O)C6OC6OC(C)C(O)C(O)C6O)CC[C@]5(C)[C@H]4CC[C@]3(C)[C@H]2[C@@H]1C` (some centres not stated), the growth is reported as -24% (active). `NCc1c(O)ccc2ccccc12` showed a growth of 93.9%. `COC(=O)[C@@H](Cc1c[nH]c2ccccc12)NC(=O)CCCCOc1cc(O)c2c(=O)cc(-c3ccccc3)oc2c1` gave a growth of 71.3%. `Cc1cn(-c2cc(F)cc(NC(=O)c3ccc(C)c(Nc4nccc(-c5cccnc5)n4)c3)c2)cn1` was tested, and the growth was -63.4% (active). With `O=C(NCc1ccccc1)Nc1ccccc1CNc1nc(Nc2ccc(OCCN3CCCC3)cc2)ncc1Cl` the growth was 74.5%. Work on `Cc1cc(NCc2cc(Nc3ccnc4cc(Cl)ccc34)ccc2F)nc(N2CCN(c3ccccc3)CC2)n1` yielded a growth of 30.2%. `COC(=O)[C@]1(CCSC)N[C@H](c2cn(-c3ccccc3)nc2C)[C@@H]2C(=O)N(c3ccccc3)C(=O)[C@@H]21` was tested, and the growth was 108%. With `O=S(c1ccccc1)c1ccc2nnnn2n1` (configuration not stated) the growth was 112%. In the case of `CCNC(=O)N1CCc2cc(OC)c(OCCc3ccc(OC)c(N)c3)cc2C1c1ccc(C)cc1C` (configuration not stated), the growth is reported as -0.144% (active). `CC(=O)Nc1c(C)cc(C)cc1C` showed a growth of 108%. `COc1cc(NC(=O)CSc2nc3ccccc3c(=O)n2CCc2ccccc2)cc(OC)c1OC` gave a growth of 29.9%. `CC(=O)c1c[nH]c2ccc(-c3ccnc(Nc4ccc(NC(=O)C5CCCC5)c(CN5CCOCC5)c4)n3)cc12` was tested, and the growth was -53.9% (active). In the case of `COC(=O)c1c(C)[nH]c(/C=C2\N=C(c3ccc[nH]3)C=C2OC)c1C`, the growth is reported as -69.4% (active). `C=C(C)[C@@H]1CC[C@]2(C(=O)O)CC[C@]3(C)[C@H](CC[C@@H]4[C@@]5(C)C[C@@H](CC#Cc6ccccc6)C(=O)C(C)(C)[C@@H]5CC[C@]43C)[C@@H]12` was tested, and the growth was 19.8%. In the case of `CCCCCCCCCCCCSC(=N)N`, the growth is reported as -58.5% (active). `COc1ccc(-c2cn3c(C(=O)Nc4ccccc4Cl)c(-c4ccccc4)c4c3n2CCCC4)cc1` was tested, and the growth was 84.1%. `C=C(C)[C@@H]1CC[C@]2(COC)CC[C@]3(C)[C@H](CC[C@@H]4[C@@]5(C)CCCNC(C)(C)[C@@H]5CC[C@]43C)[C@@H]12` was tested, and the growth was -50.5% (active). In the case of `CCOC(=O)c1c(C)nc2c(c1N)C(=O)C(=O)N2CCc1ccc(OC)c(OC)c1`, the growth is reported as 49%. In the case of `O=C(Nc1ccc(F)cc1)c1cc2ccccc2cc1O`, the growth is reported as 60.8%. Work on `CCOC(=O)c1ccc(NC(=O)Nc2ncc(Cl)cc2Cl)cc1` yielded a growth of 95.1%. In the case of `O=C(Cc1ccccc1)Cc1ccccc1`, the growth is reported as 99.5%. In the case of `COc1cc2cc(Oc3ccc(NC(=O)Nc4ccc(Cl)c(C(F)(F)F)c4)cc3)c(C)nc2cc1OCCN1CCCCC1`, the growth is reported as -72.3% (active). In the case of `CC(=O)Nc1cccc2c1CCCC2`, the growth is reported as 100% and 91.1%. `CCOC(=O)C(C#N)C1CCCCC1` (configuration not stated) showed a growth of 124%. In the case of `CN(C)CCCn1c2c(c3cc(-c4ccco4)ccc3c1=O)C(=O)c1ccccc1-2`, the growth is reported as 40.2%.
